Data published in PubChem BioAssay (NCATS).
Inconclusive results are not listed. Calls of active or inactive are those of the source. Calls come from the whole dose curve; as a rule, active = well fitted curve in the direction sought with a large enough effect; inconclusive = small, poorly fitted or top-dose-only effect, or another doubt; inactive = no such curve, though single readings can be large; an effect the other way counts as inactive or inconclusive.

Key:
HEK293 = test: Cytotoxic Profiling of Annotated Libraries Using Quantitative High-Throughput Screening (AID 1296008); conditions: Five cell lines viability, CellTiter-Glo ATP luminescence, 48-72 h; max response: active compounds read low; note: nearly all actives have a fitted effect of over 60% in size; note: potency is the fitted concentration of half-maximal effect; for max response: % is set by controls: 0 for no effect and ±100 for the full control effect
Summary of the method: (§1)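 Cells exposed to compounds for 48 or 72 hr at 37 degrees Celsius. Viability read as ATP-coupled luminescence with CellTiter-Glo after 10 min at room temperature.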

HaCat [1] = test: as above; conditions: Five cell lines viability, CellTiter-Glo ATP luminescence, 48-72 h; max response: active compounds read low
Summary of the method: as §1

KB-3-1 = test: as above; conditions: Five cell lines viability, CellTiter-Glo ATP luminescence, 48-72 h; max response: active compounds read low
Summary of the method: as §1

HEK293T [2] = test: qHTS assay to identify novel small-molecules to repurpose for Merkel cell carcinoma treatment (AID 1296009); conditions: MCC and control cell lines, CellTiter-Glo viability, 72 h; at 44.8 µM (top of the series) unless noted; note: nearly all actives have a fitted effect of over 60% in size
Summary of the method: (§2)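 Cells were treated for 72 hr at 37 degree celsius with compounds in 8- or 11-point dose response. Viability was read by CellTiter-Glo luminescence, normalized to no-cell (cytotoxicity) and DMSO controls.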

C33A = test: Primary qHTS to identify gynecologic anti-cancer compounds using libraries of approved drugs and bioactive compounds (AID 1345084); conditions: Gynecologic cancer cell panel viability, ATPlite luminescence, 48 h; series mostly up to 57.5 µM; note: nearly all actives have a fitted effect of over 55% in size; note: potency is the fitted concentration of half-maximal effect; for activity change, negative = cytotoxicity: % is set by controls: 0 for no effect and ±100 for the full control effect
Summary of the method: (§3)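 Cells, 1,000 per well, were allowed to settle for 16 h at 37 C before compound addition. Five concentrations were tested for 48 h, and viability was read by ATPlite luminescence after 15 min at room temperature.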

CASKI = test: as above; conditions: Gynecologic cancer cell panel viability, ATPlite luminescence, 48 h; series mostly up to 57.5 µM
Summary of the method: as §3

Es-2 = test: as above; conditions: Gynecologic cancer cell panel viability, ATPlite luminescence, 48 h; series mostly up to 57.5 µM
Summary of the method: as §3

HeLa = test: as above; conditions: Gynecologic cancer cell panel viability, ATPlite luminescence, 48 h; series mostly up to 57.5 µM
Summary of the method: as §3

Hek293T [3] = test: as above; conditions: Gynecologic cancer cell panel viability, ATPlite luminescence, 48 h, control line for the selectivity index; series mostly up to 57.5 µM
Summary of the method: as §3

JEG-3 = test: as above; conditions: Gynecologic cancer cell panel viability, ATPlite luminescence, 48 h; series mostly up to 57.5 µM
Summary of the method: as §3

HACAT [4] = test: qHTS assay to identify novel small-molecules to repurpose for Merkel cell carcinoma treatment (AID 1296009); conditions: MCC and control cell lines, CellTiter-Glo viability, 72 h; series mostly up to 44.8 µM; note: nearly all actives have a fitted effect of over 60% in size
Summary of the method: as §2

CAOV3 = test: Primary qHTS to identify gynecologic anti-cancer compounds using libraries of approved drugs and bioactive compounds (AID 1345084); conditions: Gynecologic cancer cell panel viability, ATPlite luminescence, 48 h; series mostly up to 57.5 µM; note: nearly all actives have a fitted effect of over 55% in size; note: potency is the fitted concentration of half-maximal effect; for activity change, negative = cytotoxicity: % is set by controls: 0 for no effect and ±100 for the full control effect
Summary of the method: as §3

O=C(N/N=C/c1ccc(O)c(O)c1)c1cc2ccccc2cc1O
inactive: outcome (HEK293) | max response (HaCat [1]) -0.414% | max response (KB-3-1) 7.95% | outcome (HEK293T [2]) inactive [at 17.4 µM] | Potency (C33A) | Potency (CASKI) | Potency (Es-2) | Potency (HeLa) | Potency (Hek293T [3]) | Potency (JEG-3)

C[C@@H]1CCC2C(C)(C)[C@H](O)CC[C@]2(C)[C@@]12Cc1c(O)cc3c(c1O2)CN([C@@H](CCC(=O)O)C(=O)O)C3=O (some centres not stated)
inactive: outcome (HEK293) | outcome (HaCat [1]) | max response (KB-3-1) 6.48% | Potency (HACAT [4]) | outcome (HEK293T [2]) inactive [at 17.4 µM] | Potency (C33A) | Potency (CAOV3) | Potency (CASKI) | Potency (Es-2) | Potency (HeLa) | Potency (Hek293T [3]) | Potency (JEG-3)

N#Cc1ccc2[nH]cc(CCCCN3CCN(c4ccc5oc(C(N)=O)cc5c4)CC3)c2c1
active: Potency (HEK293) 8.2 µM
inactive: max response (HaCat [1]) -11.5% | max response (KB-3-1) -15.8% | Potency (C33A) | Potency (CAOV3) | Potency (CASKI) | Potency (Es-2) | Potency (HeLa) | Potency (Hek293T [3]) | Potency (JEG-3)

COC1/C=C/C(C)(O)C(SCC(N)C(=O)O)CC(=O)OC(C)C(C)CC/C=C/1C (configuration not stated)
inactive: outcome (HEK293) | outcome (HaCat [1]) | max response (KB-3-1) 0.268% | Potency (HACAT [4]) | outcome (HEK293T [2]) inactive [at 17.4 µM] | Potency (C33A) | Potency (CAOV3) | Potency (CASKI) | Potency (Es-2) | Potency (HeLa) | Potency (Hek293T [3]) | Potency (JEG-3)

Nc1nc2c(ncn2[C@@H]2O[C@@H]3COP(=O)(O)O[C@H]3[C@H]2O)c(=O)[nH]1
inactive: max response (HEK293) -4.75% | outcome (HaCat [1]) | outcome (KB-3-1) | Potency (HACAT [4]) | Potency (C33A) | Potency (CAOV3) | Potency (CASKI) | Potency (Es-2) | Potency (HeLa) | Potency (Hek293T [3]) | Potency (JEG-3)

COc1ccccc1NC(=O)OCC1CCN(C(=O)OC(C)(C)C)CC1
inactive: max response (HEK293) -0.473% | max response (HaCat [1]) 2.46% | max response (KB-3-1) -8.5% | Potency (C33A) | Potency (CAOV3) | Potency (CASKI) | Potency (Es-2) | Potency (HeLa) | Potency (Hek293T [3]) | Potency (JEG-3)

O=C(CO)[C@@H](O)[C@H](O[C@@H]1O[C@H](CO)[C@H](O)[C@H](O)[C@H]1O)[C@H](O)CO
inactive: outcome (HEK293) | max response (HaCat [1]) -14% | max response (KB-3-1) 5.5% | outcome (HEK293T [2]) | Potency (C33A) | Potency (CAOV3) | Potency (CASKI) | Potency (Es-2) | Potency (HeLa) | Potency (Hek293T [3]) | Potency (JEG-3)

COCCOc1cnc2ccn([C@H](C)c3nnc4c(F)cc(-c5cnn(C)c5)cn34)c(=O)c2c1
inactive: max response (HEK293) 1.47% | max response (HaCat [1]) 4.9% | max response (KB-3-1) 1.49% | Potency (C33A) | Potency (CAOV3) | Potency (CASKI) | Potency (Es-2) | Potency (HeLa) | Potency (Hek293T [3]) | Potency (JEG-3)

Cc1ccc(-c2c(C(=O)CF)n(CCCO)c3ncnc(N)c23)cc1
inactive: outcome (HEK293) | max response (HaCat [1]) 4.6% | max response (KB-3-1) 4.56% | outcome (HEK293T [2]) | Potency (C33A) | Potency (CASKI) | Potency (Es-2) | Potency (HeLa) | Potency (Hek293T [3]) | Potency (JEG-3)

c1ccc(-c2csc(N3CCOCC3)n2)cc1
inactive: outcome (HEK293) | max response (HaCat [1]) -7.34% | max response (KB-3-1) 8.26% | outcome (HEK293T [2]) | Potency (C33A) | Potency (CASKI) | Potency (Es-2) | Potency (JEG-3)

Cn1nnc(-c2ccc(-c3ccc(N4C[C@H](COP(=O)(O)O)OC4=O)cc3F)cn2)n1
inactive: max response (HaCat [1]) 0.171% | max response (KB-3-1) -33% | Potency (CAOV3)
active: Potency (HEK293) 0.58 µM | Potency (CASKI) 12.6 µM

CC1(C)C2CC(OC3OC(COC4OCC(O)(CO)C4O)C(O)C(O)C3O)C1(C)CC2O (configuration not stated)
inactive: max response (HEK293) -3.81% | max response (HaCat [1]) -6.58% | outcome (KB-3-1) | Potency (CAOV3) | Potency (CASKI)

CC(=O)c1cc(C(=O)N[C@@H](C)Cn2ccc(-c3ccc(C#N)c(Cl)c3)n2)[nH]n1
active: Potency (HEK293) 23.1 µM
inactive: max response (HaCat [1]) -24.9% | max response (KB-3-1) -26.1% | Potency (CAOV3) | Potency (CASKI) | Potency (Es-2) | Potency (HeLa) | Potency (JEG-3)

C=C1C(=O)OC2CC(C)=C(C(C)CCCO)C(O)C12 (configuration not stated)
inactive: max response (HEK293) -3.2% | max response (HaCat [1]) -11.4% | outcome (KB-3-1) | Potency (C33A) | Potency (CAOV3) | Potency (CASKI) | Potency (Es-2) | Potency (HeLa) | Potency (Hek293T [3]) | Potency (JEG-3)

CCOc1cc(C)c(Cl)cc1S(=O)(=O)n1cnc2ccccc21
inactive: max response (HEK293) -19.4% | max response (HaCat [1]) -29.2% | outcome (KB-3-1) | Potency (C33A) | Potency (CAOV3) | Potency (CASKI) | Potency (Es-2) | Potency (HeLa) | Potency (Hek293T [3]) | Potency (JEG-3)

C[C@@H]1O[C@@H](O[C@H]2[C@H](O)[C@@H](O)[C@H](O[C@H]3[C@H](O[C@H]4CC[C@@]5(C)C(=CC[C@@H]6C5CC[C@]5(C)[C@@H]7[C@H](C[C@@H]65)O[C@]5(CC[C@@](C)(CO[C@@H]6O[C@H](CO)[C@@H](O)[C@H](O)[C@H]6O)O5)[C@H]7C)C4)O[C@H](CO)[C@@H](O)[C@@H]3O)O[C@@H]2CO)[C@H](O)[C@H](O)[C@H]1O (some centres not stated)
active: Potency (HEK293) 1.23 µM | Potency (KB-3-1) 0.778 µM
inactive: max response (HaCat [1]) -8.19% | activity change, negative = cytotoxicity (C33A) 1.06% [at 11.6 µM] | activity change, negative = cytotoxicity (CAOV3) -9.22% [at 11.6 µM] | activity change, negative = cytotoxicity (CASKI) 21.1% [at 11.6 µM] | activity change, negative = cytotoxicity (Es-2) 3.9% [at 11.6 µM] | activity change, negative = cytotoxicity (HeLa) 6.34% [at 11.6 µM] | activity change, negative = cytotoxicity (Hek293T [3]) -9.56% [at 11.6 µM] | activity change, negative = cytotoxicity (JEG-3) 4.71% [at 11.6 µM]
